Experimental data reported in PubChem BioAssay (NCI).
About 83,000 compounds went through this panel and 20% of them were active in at least one assay; those are over-represented in the sample as a whole.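 Treatment: one concentration, 48 hours, 96-well format. Scoring: percent growth, with anything below 10 considered active.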 Values without a mark were called inactive. Active and inactive are the calls of the source.

System: MDA-MB-468 breast
Test: NCI-60 one-dose screen, 48 h (100 = growth as untreated, 0 = no growth, -100 = all killed)
Details: 10 µM unless noted

Row | Structure (SMILES) | growth
1 | COc1cc(C(=O)c2cnc(-c3ccc4cc[nH]c4c3)[nH]2)cc(OC)c1OC | -23.2% (active)
2 | O=C1C=CC(=O)N1CO | 117%
3 | Fc1ccc(NC(c2ccc(F)cc2)C2CCN(CCCCc3ccccc3)CC2)cc1 (stereo not given) | 7.21% (active)
4 | CN(C)CCCC(C#N)c1ccccc1 (stereo not given) | 108%
5 | C=C1C(=O)O[C@H]2[C@H]1CC/C(COC(=O)OC/C1=C/CC[C@@]3(C)O[C@H]3[C@H]3OC(=O)[C@@H](CN(C)C)[C@@H]3CC1)=C\CC[C@@]1(C)O[C@@H]21 | -14% (active)
6 | Cc1ccc(NC(=O)c2ccc(CN3CCOCC3)c(C(F)(F)F)c2)cc1Oc1ccc(-c2[nH]nc3ncnc(N)c23)cc1 | 96.8%
7 | CC1OC(O[C@H]2/C=C/C=C/C=C/C=C/C=C/C=C/C=C/[C@H](C)[C@@H](O)[C@@H](C)[C@H](C)OC(=O)CC(O)CC(O)CCC(O)C(O)CC(O)C[C@]3(O)C[C@H](O)C(C(=O)O)C(C2)O3)C(O)[C@H](N)C1O (stereo not given in full) | 83.3%
8 | Cc1ccc(/C=C2\CN(C(=O)OC(C)(C)C)C/C(=C\c3ccc(C)cc3)C2=O)cc1 | 56.2%
9 | Cc1cccc2c(=O)c3c(sc12)c(NCCN)nc1ccccc13 | -57.3% (active)
10 | CC(=O)[C@H]1CC[C@H]2[C@@H]3CC[C@@H]4CC=C(C=O)C[C@]4(C)[C@H]3CC[C@]12C | 99.4%
11 | CC1(C)CC(=O)CC2(C1)N=C(N)Nc1nc3ccccc3n12 (stereo not given) | 107%
12 | COc1ccc(-c2c[nH]c(C(=O)O)c2-c2cc(OC)c(OC)c(OC)c2)cc1 | 11.8%
13 | Cc1cc2nc(C(Cl)Cl)nc(-c3ccc(S(=O)(=O)N(C)C)cc3)n2n1 | -20.2% (active)
14 | CN(CSc1ccc(Cl)cc1)c1ccc(CSc2ccc(Cl)cc2)cc1 | 17.2%
15 | O=C(O)[C@@H]1[C@H]2C[C@H]3c4[nH]c5ccccc5c4CCN3C[C@@H]2CC[C@@H]1O | 104%
16 | O=C(CN1C(=O)S/C(=C\c2ccccc2)C1=O)Nc1ncc(Cc2ccccc2Cl)s1 | 115%
17 | CC(=O)O.CC(=O)O.O.[Fe] | 100%
18 | NC(C(=O)O)C(O)c1ccco1 (stereo not given) | 102%
19 | O=Nc1ccc2ccccc2c1O | 68.3%
20 | CCOC(=O)N1CCc2c(sc3c2C(=O)N[C@H](c2ccc(OC)cc2)N3)C1 | 101%
21 | CSc1nc(C)c(C(=O)CCN2CCN(c3ccccn3)CC2)s1 | 87.1%
22 | COc1cc(Cl)cc(-c2nn(-c3cccc(NC(=O)Nc4cc(C(F)(F)F)cc(C(F)(F)F)c4)c3)cc2-c2ccncc2)c1 | -2.95% (active)
23 | COc1cc(/C=C2\C(=O)Nc3ccccc32)cc(OC)c1O | 20.4%
24 | O=C1OC(=O)C2C3CC(c4ccccc43)C12 (stereo not given) | 121%
25 | C=C1C(=O)O[C@H]2[C@H]1CC/C(COC(=O)NCc1cc3ccccc3[nH]1)=C\CC[C@@]1(C)O[C@@H]21 | 19.3%
